Reference: the supplement of paper PMC11732987, “Enantioselective OTUD7B fragment discovery through chemoproteomics screening and high-throughput optimisation” (Communications Chemistry, 2025)

What was measured:
Assay in all cases: log2 ratio of Biotin-Ahx-Ub-VS probe labelling (fragment/DMSO); higher = less target engagement (more negative = stronger competition), active = hit call of the paper (q ≤ 0.05, log2 ratio ≤ -1)
Conditions in all cases: compound concentration: 200 uM; treatment time: 3 h
[1] = target: T1, USP19 (UniProt O94966)
T1 sequence (whole entry): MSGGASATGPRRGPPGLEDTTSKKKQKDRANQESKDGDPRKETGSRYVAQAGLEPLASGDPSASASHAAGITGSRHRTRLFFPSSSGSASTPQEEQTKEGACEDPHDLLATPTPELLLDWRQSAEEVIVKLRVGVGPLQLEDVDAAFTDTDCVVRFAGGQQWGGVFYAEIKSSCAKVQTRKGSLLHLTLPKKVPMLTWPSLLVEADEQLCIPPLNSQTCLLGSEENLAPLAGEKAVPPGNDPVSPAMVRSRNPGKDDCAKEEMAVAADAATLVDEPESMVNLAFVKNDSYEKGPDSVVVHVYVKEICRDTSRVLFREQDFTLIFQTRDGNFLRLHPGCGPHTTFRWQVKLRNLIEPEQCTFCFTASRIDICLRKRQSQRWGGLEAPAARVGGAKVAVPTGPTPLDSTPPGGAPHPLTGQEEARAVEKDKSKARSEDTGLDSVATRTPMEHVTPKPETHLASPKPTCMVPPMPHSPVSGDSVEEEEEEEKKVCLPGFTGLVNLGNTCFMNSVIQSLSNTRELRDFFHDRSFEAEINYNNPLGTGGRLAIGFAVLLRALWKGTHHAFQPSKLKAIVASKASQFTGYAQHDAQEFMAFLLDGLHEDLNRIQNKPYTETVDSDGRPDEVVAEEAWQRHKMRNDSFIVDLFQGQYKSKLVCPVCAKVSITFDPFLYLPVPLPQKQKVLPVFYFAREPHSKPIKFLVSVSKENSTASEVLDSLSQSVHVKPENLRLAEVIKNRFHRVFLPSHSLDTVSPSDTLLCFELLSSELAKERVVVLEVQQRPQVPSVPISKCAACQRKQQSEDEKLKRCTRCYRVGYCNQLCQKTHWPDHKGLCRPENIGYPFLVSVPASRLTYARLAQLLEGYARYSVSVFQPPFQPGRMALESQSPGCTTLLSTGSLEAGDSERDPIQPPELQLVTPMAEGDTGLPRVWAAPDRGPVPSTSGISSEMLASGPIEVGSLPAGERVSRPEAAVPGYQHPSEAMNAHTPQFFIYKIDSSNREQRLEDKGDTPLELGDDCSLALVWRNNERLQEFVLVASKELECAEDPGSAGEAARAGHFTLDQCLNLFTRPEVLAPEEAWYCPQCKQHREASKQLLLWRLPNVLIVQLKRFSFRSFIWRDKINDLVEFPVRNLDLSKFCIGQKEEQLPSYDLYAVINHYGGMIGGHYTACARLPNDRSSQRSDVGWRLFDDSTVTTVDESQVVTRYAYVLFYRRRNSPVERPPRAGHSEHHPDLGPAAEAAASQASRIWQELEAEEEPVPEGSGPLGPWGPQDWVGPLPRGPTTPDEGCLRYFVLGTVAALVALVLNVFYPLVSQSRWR
Procedure, shortened: (§1)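 Labelling with Biotin-Ahx-Ub-VS (0.5 µM final, 1 h) followed a 3 h triplicate treatment of HEK293T lysate (495 µg per sample, Tris/CHAPS/IGEPAL buffer with protease inhibitors) with fragment at 200 µM or vehicle. Labelled DUBs were NeutrAvidin-enriched, digested with LysC and trypsin, and run by diaPASEF LC-MS/MS. The values, average log2 fragment/vehicle ratios by unpaired t-test, come from global-median-normalised Spectronaut label-free quantities. Proteins with ≥2 unique peptides were used.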

[2] = target: T2, USP22 (UniProt Q9UPT9)
T2 sequence (whole entry): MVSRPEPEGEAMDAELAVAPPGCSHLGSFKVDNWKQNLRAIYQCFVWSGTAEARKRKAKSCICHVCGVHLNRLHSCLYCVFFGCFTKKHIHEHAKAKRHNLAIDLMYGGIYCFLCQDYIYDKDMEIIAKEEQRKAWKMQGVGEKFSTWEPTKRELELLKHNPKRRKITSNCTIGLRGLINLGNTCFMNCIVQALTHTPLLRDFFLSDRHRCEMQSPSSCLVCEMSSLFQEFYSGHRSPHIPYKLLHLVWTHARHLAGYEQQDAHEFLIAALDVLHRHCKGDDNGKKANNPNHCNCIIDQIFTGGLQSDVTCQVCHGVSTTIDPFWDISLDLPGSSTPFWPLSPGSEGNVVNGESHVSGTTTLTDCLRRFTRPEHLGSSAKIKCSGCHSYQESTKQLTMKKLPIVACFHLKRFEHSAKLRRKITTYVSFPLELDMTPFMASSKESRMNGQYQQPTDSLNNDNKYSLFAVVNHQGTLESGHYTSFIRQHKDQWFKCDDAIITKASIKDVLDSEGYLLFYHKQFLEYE
Procedure, shortened: as §1

[3] = target: USP24 (UniProt Q9UPU5)
Sequence of USP24 (Q9UPU5 whole entry): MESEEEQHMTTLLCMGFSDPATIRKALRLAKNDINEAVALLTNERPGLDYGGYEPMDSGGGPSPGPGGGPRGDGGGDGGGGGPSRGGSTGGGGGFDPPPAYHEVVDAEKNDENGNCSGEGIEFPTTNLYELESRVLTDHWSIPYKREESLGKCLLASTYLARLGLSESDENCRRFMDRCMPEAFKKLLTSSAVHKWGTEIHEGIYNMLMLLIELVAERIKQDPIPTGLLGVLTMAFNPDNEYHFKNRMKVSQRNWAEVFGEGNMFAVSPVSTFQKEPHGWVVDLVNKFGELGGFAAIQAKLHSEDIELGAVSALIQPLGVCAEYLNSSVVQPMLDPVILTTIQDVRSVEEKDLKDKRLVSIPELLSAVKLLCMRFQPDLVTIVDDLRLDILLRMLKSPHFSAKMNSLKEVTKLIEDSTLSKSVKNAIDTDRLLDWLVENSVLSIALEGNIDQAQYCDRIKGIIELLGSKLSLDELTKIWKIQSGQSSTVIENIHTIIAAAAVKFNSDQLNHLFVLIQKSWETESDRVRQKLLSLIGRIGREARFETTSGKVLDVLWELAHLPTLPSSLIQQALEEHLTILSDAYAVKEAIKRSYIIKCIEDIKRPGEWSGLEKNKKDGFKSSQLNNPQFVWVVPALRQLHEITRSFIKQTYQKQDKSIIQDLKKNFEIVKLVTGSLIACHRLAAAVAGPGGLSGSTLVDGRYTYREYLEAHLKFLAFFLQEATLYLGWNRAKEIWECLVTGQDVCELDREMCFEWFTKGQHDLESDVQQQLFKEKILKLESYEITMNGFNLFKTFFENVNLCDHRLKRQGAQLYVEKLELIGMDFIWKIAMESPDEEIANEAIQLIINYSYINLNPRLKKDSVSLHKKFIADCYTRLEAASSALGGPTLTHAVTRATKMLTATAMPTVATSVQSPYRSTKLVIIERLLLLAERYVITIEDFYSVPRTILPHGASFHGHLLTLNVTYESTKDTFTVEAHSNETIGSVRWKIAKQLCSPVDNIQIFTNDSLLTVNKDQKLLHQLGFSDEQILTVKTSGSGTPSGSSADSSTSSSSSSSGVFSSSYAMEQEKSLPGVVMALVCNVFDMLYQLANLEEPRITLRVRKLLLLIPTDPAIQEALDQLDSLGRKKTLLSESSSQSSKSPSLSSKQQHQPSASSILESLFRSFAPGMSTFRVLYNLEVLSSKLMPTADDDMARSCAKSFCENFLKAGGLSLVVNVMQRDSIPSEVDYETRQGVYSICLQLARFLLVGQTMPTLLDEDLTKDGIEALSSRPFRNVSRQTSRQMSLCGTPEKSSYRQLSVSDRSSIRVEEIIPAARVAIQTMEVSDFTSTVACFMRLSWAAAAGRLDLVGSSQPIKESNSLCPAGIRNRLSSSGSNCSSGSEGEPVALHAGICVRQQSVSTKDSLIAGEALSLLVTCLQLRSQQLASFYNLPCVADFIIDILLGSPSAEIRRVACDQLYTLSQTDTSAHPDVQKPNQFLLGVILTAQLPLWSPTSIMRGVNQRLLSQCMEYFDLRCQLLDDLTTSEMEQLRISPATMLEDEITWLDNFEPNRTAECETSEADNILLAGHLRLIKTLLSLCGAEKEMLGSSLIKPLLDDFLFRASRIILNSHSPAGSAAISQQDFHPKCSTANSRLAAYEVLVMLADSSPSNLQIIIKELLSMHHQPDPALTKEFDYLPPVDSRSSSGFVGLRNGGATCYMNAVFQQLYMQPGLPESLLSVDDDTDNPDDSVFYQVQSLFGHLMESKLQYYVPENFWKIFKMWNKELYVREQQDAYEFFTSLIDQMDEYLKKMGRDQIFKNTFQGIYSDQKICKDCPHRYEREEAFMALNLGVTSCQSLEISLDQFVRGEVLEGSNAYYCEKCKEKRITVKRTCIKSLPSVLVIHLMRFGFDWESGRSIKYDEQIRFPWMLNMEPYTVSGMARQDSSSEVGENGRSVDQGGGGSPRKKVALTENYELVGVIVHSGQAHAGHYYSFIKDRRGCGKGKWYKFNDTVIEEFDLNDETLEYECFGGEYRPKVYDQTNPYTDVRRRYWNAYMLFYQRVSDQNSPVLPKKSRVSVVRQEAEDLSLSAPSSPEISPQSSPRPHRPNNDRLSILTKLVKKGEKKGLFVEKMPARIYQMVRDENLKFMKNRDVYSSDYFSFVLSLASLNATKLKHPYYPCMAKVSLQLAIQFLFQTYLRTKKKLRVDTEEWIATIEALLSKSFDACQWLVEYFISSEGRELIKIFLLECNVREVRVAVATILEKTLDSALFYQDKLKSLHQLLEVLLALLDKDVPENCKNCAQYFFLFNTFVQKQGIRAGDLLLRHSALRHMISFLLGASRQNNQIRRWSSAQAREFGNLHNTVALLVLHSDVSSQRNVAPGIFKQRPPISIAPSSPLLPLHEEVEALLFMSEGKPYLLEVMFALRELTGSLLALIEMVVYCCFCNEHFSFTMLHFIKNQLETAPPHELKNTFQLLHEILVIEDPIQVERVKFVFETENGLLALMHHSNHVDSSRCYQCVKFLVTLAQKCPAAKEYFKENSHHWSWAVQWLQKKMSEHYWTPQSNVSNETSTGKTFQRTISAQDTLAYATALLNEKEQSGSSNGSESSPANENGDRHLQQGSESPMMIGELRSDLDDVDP
Procedure, shortened: as §1

[4] = target: T3, USP25 (UniProt Q9UHP3)
T3 sequence (whole entry): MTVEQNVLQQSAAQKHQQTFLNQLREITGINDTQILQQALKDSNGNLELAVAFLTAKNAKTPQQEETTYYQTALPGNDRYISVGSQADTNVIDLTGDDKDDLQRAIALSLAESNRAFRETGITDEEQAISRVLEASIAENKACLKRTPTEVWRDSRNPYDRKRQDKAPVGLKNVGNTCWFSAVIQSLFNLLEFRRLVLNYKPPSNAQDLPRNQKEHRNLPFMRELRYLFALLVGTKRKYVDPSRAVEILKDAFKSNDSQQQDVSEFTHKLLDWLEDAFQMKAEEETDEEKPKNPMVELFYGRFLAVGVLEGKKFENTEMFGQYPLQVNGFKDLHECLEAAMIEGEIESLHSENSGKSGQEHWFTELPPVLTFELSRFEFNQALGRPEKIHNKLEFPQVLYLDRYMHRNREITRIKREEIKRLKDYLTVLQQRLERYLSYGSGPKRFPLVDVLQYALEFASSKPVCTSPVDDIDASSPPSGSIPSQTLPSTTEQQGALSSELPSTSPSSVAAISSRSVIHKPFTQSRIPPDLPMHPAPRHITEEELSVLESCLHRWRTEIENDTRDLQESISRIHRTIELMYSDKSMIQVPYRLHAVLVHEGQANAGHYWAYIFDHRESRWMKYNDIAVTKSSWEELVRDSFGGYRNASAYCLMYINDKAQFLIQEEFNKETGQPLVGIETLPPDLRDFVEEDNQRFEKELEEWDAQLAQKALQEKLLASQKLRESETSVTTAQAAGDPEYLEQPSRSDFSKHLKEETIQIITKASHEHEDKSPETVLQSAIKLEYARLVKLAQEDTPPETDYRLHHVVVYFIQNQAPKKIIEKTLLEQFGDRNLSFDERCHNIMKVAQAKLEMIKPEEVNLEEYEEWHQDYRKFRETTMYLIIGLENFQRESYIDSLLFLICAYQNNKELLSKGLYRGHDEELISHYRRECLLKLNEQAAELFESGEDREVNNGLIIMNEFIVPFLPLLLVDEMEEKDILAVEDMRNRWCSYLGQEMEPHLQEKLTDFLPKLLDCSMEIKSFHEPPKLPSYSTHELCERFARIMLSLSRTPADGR
Procedure, shortened: as §1

[5] = target: T4, USP28 (UniProt Q96RU2)
T4 sequence (whole entry): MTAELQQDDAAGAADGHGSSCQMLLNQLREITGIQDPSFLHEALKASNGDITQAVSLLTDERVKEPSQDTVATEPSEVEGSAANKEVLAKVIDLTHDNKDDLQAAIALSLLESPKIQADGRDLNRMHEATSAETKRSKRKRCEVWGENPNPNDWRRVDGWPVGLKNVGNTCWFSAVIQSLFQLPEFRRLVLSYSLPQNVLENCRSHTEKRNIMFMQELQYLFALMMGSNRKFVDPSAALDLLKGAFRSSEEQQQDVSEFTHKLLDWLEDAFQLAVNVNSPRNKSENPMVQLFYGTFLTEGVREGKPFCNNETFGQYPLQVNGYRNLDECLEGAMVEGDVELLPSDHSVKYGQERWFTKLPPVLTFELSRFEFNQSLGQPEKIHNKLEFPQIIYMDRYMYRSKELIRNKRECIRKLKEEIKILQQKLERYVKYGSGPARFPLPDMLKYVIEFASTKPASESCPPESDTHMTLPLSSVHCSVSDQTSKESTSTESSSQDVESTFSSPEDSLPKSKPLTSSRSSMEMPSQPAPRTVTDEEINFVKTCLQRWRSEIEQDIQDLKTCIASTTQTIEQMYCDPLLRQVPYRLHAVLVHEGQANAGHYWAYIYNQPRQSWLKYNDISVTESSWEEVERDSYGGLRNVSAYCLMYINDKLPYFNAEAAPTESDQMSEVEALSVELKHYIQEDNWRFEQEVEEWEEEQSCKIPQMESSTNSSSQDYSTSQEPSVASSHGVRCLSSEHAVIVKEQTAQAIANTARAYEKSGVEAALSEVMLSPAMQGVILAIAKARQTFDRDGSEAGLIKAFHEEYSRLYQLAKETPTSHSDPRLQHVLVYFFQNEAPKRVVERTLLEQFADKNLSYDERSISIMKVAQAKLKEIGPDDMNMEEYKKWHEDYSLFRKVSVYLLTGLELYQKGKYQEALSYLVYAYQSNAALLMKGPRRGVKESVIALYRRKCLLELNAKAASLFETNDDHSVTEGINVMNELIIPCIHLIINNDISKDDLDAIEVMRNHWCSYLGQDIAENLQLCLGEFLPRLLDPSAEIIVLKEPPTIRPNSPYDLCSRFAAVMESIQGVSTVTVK
Procedure, shortened: as §1

Measured: log2 ratio of Biotin-Ahx-Ub-VS probe labelling

O=C(CCl)N(C1CCCC1)C1CCS(=O)(=O)C1 (stereo not given)
inactive: [1] -0.0865 | [2] 0.236 | [3] -0.274 | [4] 0.0715 | [5] -0.36
